sPLA2-III inh: human group III sPLA2 inhibitors, primary screen, biochemical, QFRET, BODIPY PC-A2 liposome substrate. Group 3 secretory phospholipase A2 (Homo sapiens), Q9NZ20. hit rate 0.56% among 370,000. inhibition, % at 12.2 µM. QFRET BODIPY PC-A2 liposome hydrolysis, fluorescence;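 active = inhibition above mean plus 3 SD of compounds lying within the high and low control bounds, cut at about 19% in these data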;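 note: 0% = median of test compound wells and 100% = no enzyme DMSO wells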
UBC13 inh: UBC13 polyubiquitin chain formation inhibitors, primary screen, biochemical, TR-FRET, uHTS | Ubiquitin-conjugating enzyme E2 N (Homo sapiens), P61088 | inhibition, % at 20 µM | hit rate 0.47% among 330,000 | AID 485273, 2010; in the data active = inhibition above about 45%, passing the limit was not always enough
Target sequence (P61088 whole entry, looked up): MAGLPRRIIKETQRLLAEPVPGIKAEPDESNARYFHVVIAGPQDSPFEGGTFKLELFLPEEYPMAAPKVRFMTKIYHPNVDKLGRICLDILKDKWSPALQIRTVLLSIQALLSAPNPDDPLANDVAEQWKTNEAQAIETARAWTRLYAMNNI
SUMO HTRF inh: inhibitors of in vitro SUMOylation cascade, primary screen, biochemical, HTRF, uHTS. HTRF SUMOylation assay, SAE1/SAE2 + UBC9. inhibition, % at 35 µM. hit rate 0.36% among 290,000; in the data active = inhibition above about 50%, passing the limit was not always enough
Target sequence (P63279 whole entry, looked up): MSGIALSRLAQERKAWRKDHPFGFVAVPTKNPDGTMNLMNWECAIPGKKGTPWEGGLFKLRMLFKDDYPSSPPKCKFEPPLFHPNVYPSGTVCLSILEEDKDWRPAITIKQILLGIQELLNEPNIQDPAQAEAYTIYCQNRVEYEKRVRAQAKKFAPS
NR3A LBD binder: binders of NR3A ligand-binding domain, primary screen, biophysical, differential scanning fluorimetry, uHTS; Glutamate receptor ionotropic, NMDA 3A (GRIN3A) ligand-binding domain; NR3A LBD differential scanning fluorimetry, Tm shift; 0% = protein alone, 100% = glycine-bound protein; Tm shift relative to glycine control, % at 25 µM; hit rate 2.5% among 340,000; AID 1259313, 2017;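 active = melting temperature shift of at least 10% of the positive control shift, at one fixed dose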
sPLA2 confirm: human group III sPLA2 inhibitors, confirmation, biochemical, QFRET, triplicate; shares compounds with sPLA2-III inh; hit rate 34% among 2,000; recombinant hGIII-sPLA2, BODIPY PC-A2 QFRET fluorescence; inhibition, % at 12.2 µM;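 active = mean inhibition across triplicates above the hit cutoff set in the earlier primary screen, cut at about 19% in these data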;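 note: 0% = enzyme with DMSO and 100% = DMSO wells lacking enzyme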
535nm interf: 535nm fluorescence optical interference, confirmation, artefact control for HGIII-sPLA2 inhibitor project, biochemical, QFRET; shares compounds with sPLA2-III inh; BODIPY FL product fluorescence interference; inhibition, % at 12.2 µM; AID 743282, 2014; hit rate 8.5% among 2,000;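 active = average inhibition above the solvent-only control mean plus 3 SD, cut at about 6% in these data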;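 note: 0% = DMSO with substrate plus product and 100% = DMSO with substrate alone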
BODIPY interf DR: 535nm fluorescence optical interference, dose response, artefact control for HGIII-sPLA2 inhibitor project, biochemical, QFRET; shares compounds with sPLA2-III inh; BODIPY FL product fluorescence interference, cell-free; IC50, µM; 240 tested, under 10 active;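 active = IC50 at or below 10 µM; inactive = IC50 above 10 µM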
The depositor's hits bear a star; nt = no result shown; ! = a repeat was not active. An excerpt weighted towards active compounds, which were near 3.3% of everything screened.

SMILES	sPLA2-III inh	UBC13 inh	SUMO HTRF inh	NR3A LBD binder	sPLA2 confirm	535nm interf	others
Cc1cccc(Oc2cc(N)cc([N+](=O)[O-])c2)c1	20.2*	13.0	-9.5	-32.8	15.8	-1.6
S=C(Nc1ccc(Cl)cc1)c1nc2ccccc2[nH]1	30.2*	-13.8	-118.0	-6.0	35.7*	1.6	BODIPY interf DR=>122
COc1ccc2[nH]c3c(c2c1)CCN[C@]31C(=O)N(C)c2ccccc21	-5.4	nt	nt	nt	nt	nt
CN(C)CCC(Oc1ccccc1OCc1ccccc1)c1ccccc1 (stereo not given)	-21.3	4.0	nt	-1.2	nt	nt
Cc1nn(C)c(-c2n[nH]c(=S)n2Cc2ccco2)c1Cl	20.1*	-6.7	4.9	-4.5	22.1*	-1.2
CCOC(=O)C(NC(=O)Nc1ccc(Cl)cn1)(Oc1ccc(F)cc1)C(F)(F)F (stereo not given)	25.4*	5.5	0.9	-3.4	-0.7	-7.5
COc1ccc(C(=O)NC(=S)NNC(=O)[C@H]2C[C@@H]2c2ccccc2)cc1OC	21.4*	-13.1	-17.3	-0.4	39.5*	-20.9	BODIPY interf DR=>122
C=CCN1C(=O)[C@H](CC(=O)N2CCN(C(=O)C3CC3)CC2)[C@@]2(C(=O)OCC)CCCC=C12	-1.3	nt	nt	nt	nt	nt
Cc1cccc(-n2c(-c3ccoc3C)n[nH]c2=S)c1	19.9*	3.4	10.5	1.6	35.6*	-0.8	BODIPY interf DR=>122
Cc1onc(-c2ccccc2)c1C(=O)NCc1ccc2c(c1)OCO2	-2.6	3.3	13.6	-0.6	nt	nt
O=C(NNC(=S)Nc1ccc(F)cc1)C1[C@H]2CCCC[C@@H]12 (stereo not given in full)	24.6*	-9.7	-25.4	0.2	22.3*	2.8
O=C1Nc2ccc(Br)cc2/C1=C/C(=O)c1ccc2c(c1)OCO2	25.6*	-7.2	0.2	0.3	42.2*	14.4*
O=C1c2ccccc2C(=O)c2c1ccc(O)c2O	21.4*	nt	nt	-8.0	11.2	-1.8
O=c1[nH]c2ccccc2nc1/C=C/c1ccc(F)cc1	-19.9	-3.5	4.6	-4.1	nt	nt
CC(=O)c1ccc(NC(=O)c2ccc(S(=O)(=O)N3CCCC3)cc2)cc1	-12.3	2.1	0.9	3.2	nt	nt
O=C(CCC(=O)OCC(=O)c1ccc(F)cc1)NC1CCCCC1	1.2	8.5	4.1	-1.2	nt	nt
O=C(NNC(=S)Nc1ccccc1Cl)c1ccccc1Br	22.4*	-4.6	-26.7	-9.6	25.9*	5.8
COCC(=O)N(C[C@H]1[C@H](c2ccccc2)[C@@H](CO)N1C(=O)NC(C)C)C(C)C	9.6	nt	nt	nt	nt	nt
CC(COc1ccc([N+](=O)[O-])cc1Cl)CN1CCC(C(O)(c2ccccc2)c2ccccc2)CC1 (stereo not given)	-10.2	nt	nt	nt	nt	nt
COc1ccc(CCn2c(=N)c(C(=O)NCC3CCCO3)cc3c(=O)n4ccccc4nc32)cc1OC (stereo not given)	5.6	-18.2	0.7	-2.4	nt	nt
CCCCCCCCN1CCS(=O)(=O)N(Cc2ccc(Cl)cc2)C(C(=O)OC)C1 (stereo not given)	1.1	nt	nt	nt	nt	nt
COc1ccc(CNC(=O)CSc2nc3ccc(N)cc3s2)cc1	28.5*	2.7	-1.8	-1.9	12.0	-3.3
Cc1ccc(C)c(N2CN(Cc3cccnc3)CNC2=S)c1	19.8*	-1.6	-8.0	-3.2	3.1	-0.7
CC/C(=C/c1sc2ccc(C)cc2[n+]1CCCS(=O)(=O)[O-])SC	4.4	-4.5	14.7	1.9	nt	nt
O=C(Cc1cnn(-c2ccccc2)c1)c1ccc(O)c(O)c1O	24.1*	-8.3	38.3	8.1	15.1	-4.0
Cc1ccc(NC(=S)NNC(=O)c2ccccc2O)c(C)c1	48.7*	-9.7	-9.1	-13.5	36.9*	-0.7	BODIPY interf DR=>122
COc1cccc(Nc2nc(C(N)C(C)C)cs2)n1 (stereo not given)	27.5*	nt	nt	nt	9.5	-12.8
C[C@@H]1CN([C@@H](C)CO)C(=O)Cc2cc(NC(=O)Nc3cccc4ccccc34)ccc2O[C@@H]1CN(C)S(C)(=O)=O	-16.4	-4.6	nt	-10.3	nt	nt
